# Data from PubChem BioAssay (NCI).
# This is part of a sample that, as a whole, favours compounds with a hit. Of some 83,000 tested, about 20% had one in any assay.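 Assay: single dose, 48 h. Readout: percent growth (0 = no net growth; negative = cell death). Active: <10.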 A number with no mark means an inactive call. Active and inactive are the calls of the source.
# Assays:
# Assay in all cases: NCI-60 one-dose screen, 48 h (100 = growth as untreated, 0 = no growth, -100 = all killed)
# Settings in all cases: 10 µM unless noted
# [1] = test system: NCI-H23 lung
# [2] = test system: NCI-H226 lung
# [3] = test system: NCI-H322M lung
# [4] = test system: HOP-62 NSCLC
# [5] = test system: NCI-H460 lung
# [6] = test system: HOP-92 NSCLC
# [7] = test system: NCI-H522 lung
# [8] = test system: A549/ATCC NSCLC
# [9] = test system: 786-0 renal
# [10] = test system: COLO 205 colon
# [11] = test system: DU-145 prostate
# [12] = test system: K-562 leukemia
# [13] = test system: MALME-3M melanoma
# [14] = test system: MDA-MB-231 breast
# [15] = test system: RXF 393 renal
# [16] = test system: SF-268 CNS
# [17] = test system: SF-295 CNS
# [18] = test system: SF-539 CNS
# [19] = test system: UACC-257 melanoma
# [20] = test system: M14 melanoma
SMILES,growth [1] [%],growth [2] [%],growth [3] [%],growth [4] [%],growth [5],growth [6] [%],growth [7],growth [8] [%],growth [9],growth [10],growth [11],growth [12],growth [13],growth [14],growth [15],growth [16] [%],growth [17] [%],growth [18] [%],growth [19],growth [20] [%]
O=C(N/N=C/c1ccccc1O)c1ccccc1O,37.5,67,32.6,42.1,13.2%,56.5,6.88% (active),45.4,25.8%,55.5%,38.7%,37.8%,47.9%,56.7%,54%,36.6,42.1,34.5,5.06% (active),36.5
COc1ccc(-c2nn(-c3cccc(Cl)c3)cc2-c2cc(-c3ccc(Br)cc3)[nH]c(=O)c2C#N)cc1,86.8,84,83.9,93.8,48.9%,82.1,74.7%,68.2,102%,104%,56.5%,81.8%,69.1%,60.8%,75.3%,89.1,99.1,81,93.4%,81.4
CCN(CC)CCNc1ccc([N+](=O)[O-])c2sc3cc(Cl)ccc3c(=O)c12,63.5,84.9,53.9,57.7,-17.8% (active),47.5,49.4%,52.9,-80.3% (active),60.1%,50.2%,1.93% (active),-9.6% (active),22.6%,-39.3% (active),52.4,43.9,34.5,71.5%,79.4
COc1ccc(/C=C/C(=O)/C=C(/C=C/c2ccc(OC)c(OC)c2OC)OB(F)F)c(OC)c1OC,37.3,75.6,91.8,70.4,43.6%,79.5,16.3%,55.7,14.1%,7.86% (active),42.9%,9.46% (active),16.4%,7.37% (active),6.5% (active),31.9,56.4,32.9,37%,19.1
Nc1ncc(-c2ccc3ncnc(Nc4ccc(F)c(Cl)c4)c3c2)cn1,56.2,55.5,33,57.5,11.9%,31.9,42.9%,34.6,6.18% (active),32.3%,43.3%,55.5%,36.3%,54.4%,32.9%,54.9,16.2,55.4,101%,87.5
CCOC(=O)CSc1nnc(-c2cc3c([nH]c4ccccc43)c(-c3cccc(O)c3)n2)n1-c1ccc(C)cc1,97,100,95.2,88.3,103%,48.9,47.1%,98.5,88.7%,95.1%,-0.541% (active),16.8%,80.3%,45%,79.5%,74.7,99.9,78,91.3%,44.5
CCC1S/C(=N\N=C(/C)c2ccco2)N(c2ccccc2)C1=O (stereo not given),98.8,122,66.8,106,93.8%,40.6,74.7%,104,96.9%,117%,123%,120%,79.6%,118%,103%,100,123,107,109%,138
CN[C@@H](CCCNC(N)=NC/C=C(/C)CCC=C(C)C)C(=O)N(C)[C@@H](CCCNC(N)=NCC=C(C)C)C(=O)N[C@H](C)[C@H](OS(=O)(=O)O)c1ccc(OS(=O)(=O)O)c(COS(=O)(=O)O)c1,99.9,89.1,102,102,110%,100,83.9%,89.7,97.1%,108%,108%,110%,117%,95.5%,102%,101,112,104,92.5%,105
